In all, about 48,000 compounds went through this assay and about 13,000 (27%) showed an effect of 50% or more. The list shows a part of the results.
tested on: Wolbachia pipientis; test: Anti-Wolbachia Cell-Based Screen; type: functional; design: scale not given: in the data most compounds retested in dose-response had high values; settings: 5 µM

| SMILES | Percent Effect [%] |
| --- | --- |
| Nc1nccc(NCc2cc3n(n2)CCCN(C2CCCCC2)C3)n1 | 13.65 |
| CC(C)N(C)Cc1cc(=O)n2c(n1)CN(C(=O)c1ccnnc1)CCC2 | 96.43 |
| CC(C)c1noc(CCNC(=O)NCC2Cc3ccccc3O2)n1 (stereo not given) | 104.8 |
| Cc1cccc(C(C(=O)N2CC(Oc3ccccc3F)C2)N(C)C)c1 (stereo not given) | 3.868 |
| CN(CCc1ccccc1)c1cnn(CC(=O)N2CCSCC2)c(=O)c1 | -7.275 |
| CCc1ccc(C2CCCCCN2Cc2nc(CCOC)no2)o1 (stereo not given) | -5.886 |
| O=C(CN1C(=O)CCC1=O)N1CCC(CSCc2ccco2)CC1 | -7.09 |
| O=C(NCC1(O)CCOC1)NCC1(c2ccccc2Cl)CC1 (stereo not given) | 3.661 |
| Cc1cc(C)c2nc(C)c(C(=O)N3CCC(CCN(C)C)CC3)cc2c1 | 84.1 |
| CNC(=O)c1cn2cc(-c3ccccc3Cl)n(CC=C(C)C)c(=O)c2n1 | 16.22 |
| OC1(CNc2cc(C(F)(F)F)nc3ccccc23)CCOCC1 | 28.2 |
| CC1(C)OC(=O)N(CCCC(=O)c2ccc(F)cc2)C1=O | 116.7 |
| O=C(C1CC1)N1CCCN(c2ncnc3c2CCNCC3)CC1 | -5.367 |
| Cc1nc(CN2CC3(CCN(c4ncc(F)cn4)C3)CC2=O)cs1.O=C(O)C(F)(F)F (stereo not given) | 22.92 |
| CC(C)c1nn(C)c(N(C)C)c1CNCCC(=O)NC1CCCC1 | -3.602 |
| O=C(c1ncccc1O)N1CCc2c(ncnc2N2CCOCC2)C1 | -10.43 |
| Cc1ccc(CNC2CCN(CCc3ccncc3)CC2)cc1C | 2.941 |
| CC(C)(C)S(=O)(=O)CCNC(=O)NCCCc1cccc(F)c1 | 22.42 |
| CC(c1ccon1)N(C)C(=O)C1CCN(C(=O)C2CCC2)CC1 (stereo not given) | -1.254 |
| CCS(=O)(=O)N1CCc2nnc(CN(C)C(C)C)n2CC1 | -16.92 |
| O=C1CCC(=O)N1c1nn(Cc2ccc(F)cc2)cc1Cl | 96.9 |
| CN(C)S(=O)(=O)NC(=O)CC(c1ccccc1)C(F)(F)F (stereo not given) | -3.128 |
| Cc1nc(N2CCCC2)nc2c1CCN(Cc1ccoc1)CC2.O=C(O)C(F)(F)F | 6.139 |
| c1ccc(-c2nc(SCc3nnc(C4CC4)o3)n[nH]2)nc1 | -8.457 |
| O=C(NC[C@H]1OC[C@@H](NC2CCOCC2)[C@@H]1O)C1CCCC1 | -16.92 |

| SMILES | Percent Effect [%] |
| --- | --- |
| O=C(C[S+]([O-])Cc1c(F)cccc1Cl)N1CCc2sccc2C1 (stereo not given) | 13.7 |
| O=C(NCC(O)c1cccs1)c1cccc(Cl)c1 (stereo not given) | -18.24 |
| COCc1cnc2n1CCN(C(=O)c1ccc3ccccc3n1)C2C.O=C(O)C(F)(F)F (stereo not given) | -39.11 |
| CC(C)c1nc(CN(C)C(=O)CCS(=O)(=O)c2ccccc2)no1 | -0.5439 |
| CN1CC(c2cc(O)nc(NCc3ccc(Cl)cc3)n2)CC1=O (stereo not given) | 70.24 |
| O=C(CCc1nccs1)N1CCN(c2ncccn2)CC1 | -7.196 |
| Cn1nc(CNC(=O)C2CCCCC2)cc1C1CC1 | 119.6 |
| CCn1c(Cn2cncn2)nnc1C1CCN(Cc2ccncc2)CC1 | -0.7206 |
| CC(C(=O)NCc1ccnc(N2CCCC2)c1)n1cncn1 (stereo not given) | -10.11 |
| O=C(O)c1cc2c(c(S(=O)(=O)N(CCCO)c3ccccc3)c1)CCC2 | -6.874 |
| Cc1ncc2c(n1)CN(C(C(N)=O)c1ccc(F)cc1)CC2 (stereo not given) | -2.692 |
| O=C(O)C(F)(F)F.O=C1N(c2ccsc2)CCC12CCCN(CC1CC1)C2 (stereo not given) | 0.74 |
| CNC(=O)C1CN(c2ccnc(C)n2)CCN1Cc1ccccc1 (stereo not given) | 49.78 |
| COc1cccc(CN(C(=O)Nc2nncs2)C2CCC(O)CC2)c1 (stereo not given) | 4.875 |
| O=C(c1ccnnc1)N1C[C@H]2CCC[C@@H](OCc3cccnc3)[C@@H]2C1 | -7.774 |
| Cc1cc(F)ccc1CN1CCCC(O)(CN2CCCC2)C1 (stereo not given) | 20.34 |
| CSCC(=O)N1CCc2[nH]nc(-c3ccc4c(c3)OCO4)c2C1 | -14.59 |
| c1cc(-c2noc(-c3cc(C4CC4)[nH]n3)n2)cc(N2CCCCC2)n1 | -19.77 |
| COC(=O)COc1nc(CC(C)C)c2c(c1C#N)CCCC2 | 13.1 |
| CC(=O)N1CCCC(C(=O)N2CCC(=Cc3cccc(F)c3)CC2)C1 (stereo not given) | 11.44 |
| COc1cnc(C2(O)CCN(C(=O)c3cccnc3)CC2)c(OC)n1 | 2.765 |
| CC(NCc1ccc(F)cc1)c1ccc(S(C)(=O)=O)cc1 (stereo not given) | 8.945 |
| CNc1cc(C)nc(-c2cc(NC)nc3[nH]ccc23)n1 | 82.65 |
| Cc1ccc(NCc2cnc3n2CCN(c2ncccn2)CC3)nn1 | 97.55 |
| O=C(COCCOc1ccccc1)N1CCCC(n2ccnc2)C1 (stereo not given) | 75.36 |

| SMILES | Percent Effect [%] |
| --- | --- |
| CC(C)N1Cc2c(C(=O)N3CCN(C)CC3)nn(C)c2C1 | 107 |
| COCC(O)CN(C)c1ccnc2ccc(Cl)cc12 (stereo not given) | 99.68 |
| Cc1nc(CN2CCC(O)(c3ccccc3F)CC2)c2ccccn12.O=C(O)CC(O)(CC(=O)O)C(=O)O | 94.96 |
| CCN(CC)Cc1cc(=O)n2c(n1)CN(S(=O)(=O)C1CC1)CCC2.O=C(O)C(F)(F)F | 115.6 |
| CC(NCc1cnc(C2CCC2)s1)c1ccc(-n2cncn2)cc1 (stereo not given) | -68.33 |
| COc1cccc2c1OCCCN(c1nc(C)nc3c1CCNCC3)C2 | -7.329 |
| N#CC1(NC(=O)Cn2nnc(-c3cc4ccccc4o3)n2)CCCC1 | 6.129 |
| COCCC1COC2(CCN(C(=O)CC3CCCC3)CC2)C1 (stereo not given) | -6.475 |
| O=C(NC1CCCC1)C1CCN(c2cc(-n3ccnc3)ncn2)CC1 | -4.5 |
| CCNC(=O)N(Cc1cccc(OC)c1)C1CCC(O)CC1 (stereo not given) | -8.682 |
| COc1coc(CN2CCCC3(CCC(=O)N(C4CC4)C3)C2)cc1=O (stereo not given) | 7.748 |
| COCC(=O)N[C@H](C)c1onc(-c2ccc(OC)cc2)c1C(=O)O | 9.623 |
| CN(Cc1cn2c(n1)CN(C(=O)c1cccnc1)CC2)Cc1ccco1 | -4.152 |
| CC(C)NC(=O)COc1nc(C(C)C)no1 | -19.75 |
| NC(=O)CN1CCC(C(=O)NCC(O)c2cccc(F)c2)CC1 (stereo not given) | 3.405 |
| Cc1ccccc1C(=O)N1CCN(c2ccc(-n3cncn3)nn2)CC1 | 17.86 |
| Cc1cc(C[C@@H]2CCC[C@H]2NCc2ccc(C(F)(F)F)cc2)on1.O=C(O)CC(O)(CC(=O)O)C(=O)O | 113.9 |
| Cc1cc(C[C@@H]2COC[C@@H]2NC(=O)CN2CCOC2=O)on1 | -12.63 |
| Cc1cc(C)n(C2CCCN(C(=O)CCCc3ccccn3)C2)n1 (stereo not given) | 93.32 |
| NC(=O)c1ccc(CNCC2CCN(CCO)CC2)cc1 | 2.18 |
| CC(C)c1noc(C(C)N2CCN(Cc3noc(C(C)(C)C)n3)CC2)n1 (stereo not given) | 117.7 |
| CN1CCCc2cc(NC(=O)N3CCOC(C(N)=O)C3)ccc21 (stereo not given) | -7.642 |
| CCCC1C=CCN1C(=O)c1cc(COc2ccc3c(c2)OCO3)[nH]n1 (stereo not given) | 106.8 |
| COc1ccc(CC2(C(=O)O)CCN(c3nc(C)ncc3C)CC2)cc1 | -10.05 |
| CC(C)CN1C(=O)C2(CCN(Cc3ccsc3)C2)c2ccccc21.O=C(O)C(F)(F)F (stereo not given) | 118.8 |

| SMILES | Percent Effect [%] |
| --- | --- |
| CCOc1ccc(S(=O)(=O)NC(=O)CCC2CCCO2)cc1 (stereo not given) | 0.3257 |
| Cc1cc(NC2CCCN(Cc3ccc(F)cc3)C2)n2nc(C)cc2n1 (stereo not given) | 43.11 |
| O=C(c1cc(COc2ccc3c(c2)OCO3)[nH]n1)N1CCCC(O)C1 (stereo not given) | -9.09 |
| COCC(=O)N1CCN(C(=O)Cc2cccs2)[C@H]2CS(=O)(=O)C[C@H]21 | 102.4 |
| CCN(CC)Cc1ccc(C(=O)NC2CCc3ccccc32)o1 (stereo not given) | -6.624 |
| O=C(O)C(F)(F)F.O=C1[C@@H]2CN(C3CCOCC3)C[C@H]2CCN1CC1CC1 | -15.82 |
| CN(C)[C@H]1C[C@@H](Cc2cc(-c3ccc(F)cc3)on2)C1(C)C | -8.527 |
| COc1ccc(C(O)CNC(=O)Nc2cc(C)nn2C)cc1 (stereo not given) | -16.1 |
| O=C(c1ccco1)N1CC[C@@H]2O[C@@H](COCC3CCOCC3)CC[C@@H]21 | -0.1018 |
| Cn1cc(CNc2ccc(CCN3CCC(C(N)=O)CC3)cc2)cn1 | -15.36 |
| O=C(NS(=O)(=O)c1ccccc1)c1ccccc1F | -14.83 |
| c1ccc(CCCC2CN(Cc3ncc[nH]3)CCO2)cc1 (stereo not given) | 98.97 |
| Cc1ccoc1C(=O)N1CCO[C@H]2[C@H](OCc3ccncc3)CC[C@@H]21 | 96.45 |
| COc1ccc(OC)c2c(C)cc(N(C)Cc3cc(C)on3)nc12 | -2.431 |
| Cc1nccc(CN2CC[C@H](Oc3cccc(F)c3)[C@@](C)(O)C2)n1 | -4.258 |
| CN(C)CCCN(C)C1CCN(c2cccc(-c3cscn3)c2)CC1 | 6.682 |
| COCc1cn(CC2CCN(Cc3c(C)[nH]c4ccccc34)CC2)nn1 | 121.8 |
| Cc1ccc(C(C(=O)N2CC(c3ccccn3)C2)N(C)C)cc1 (stereo not given) | 13.16 |
| CCC(C(=O)NCc1nc(C)cc(C(F)(F)F)n1)n1cccn1 (stereo not given) | 86.37 |
| O=C1CCCN1Cc1ncn2c1CN(C(=O)c1cccc(F)c1)CCC2 | 7.876 |
| O=C(O)C(F)(F)F.O=C1CO[C@@H]2CN(Cc3cccs3)C[C@H]2N1CC1CC1 | 3.643 |
| C1CC(CN2CCO[C@H]3[C@H](OCC4CC4)CC[C@@H]32)CCO1.O=C(O)C(F)(F)F | -2.542 |
| CCOC1CC2(CCN(Cc3cnn(C)c3)CC2)c2ccc(C)cc21 (stereo not given) | -1.962 |
| O=C(COC1CCCC1)N1CCCN(c2ncccn2)CC1 | -14.8 |
| COCC1CC2(CCN(Cc3nccn3C)CC2)CN1c1ncccn1.O=C(O)C(F)(F)F (stereo not given) | -8.738 |

Source: ChEMBL document CHEMBL3988442, “University of Dundee, Small-Polar-MMV Screening Library” (2021)
